# Measurements taken from PubChem BioAssay AID1986 (Sanford-Burnham Center for Chemical Genomics, 2009).
# Hit rate of the full screen: of about 290,000 compounds, about 890 (0.31%) were called active. The sample holds actives, similar compounds and a random draw of the others, so the mix is not that of the screen. Rule as the data show it: active = inhibition mostly above about 52% (no sharp cut-off); inactive = mostly below about 76%.
# Assay: inhibitors of HIV fusion peptide binding, primary screen, biochemical, uHTS, fluorescence dequenching (AID 1986)
# Settings: cell-free peptide binding, 30 min, stronger effect = higher value
# [1] = measured here: repeat confirmation average inhibition, at 18.6 µM
SMILES,inhibition (at 20 µM),inhibition [1] [%]
Cc1c(C(=O)N(Cc2nccn2C)C(C)C)oc2c(F)cccc12,-1% (inactive),–
O=C1/C(=C/c2ccc(N3CCOCC3)o2)SC(=Nc2ccccc2)N1CCc1c[nH]c2ccccc12,37.2% (inactive),–
COC(=O)c1ccc(C(=O)OC)c(=O)[nH]1,-0.4% (inactive),–
Cc1ccc(N=Cc2sc(O)c3ccccc23)cc1,101% (active),104
CCOc1cc(/C=C2/C(=O)ON=C2C)cc(Br)c1O,57.8% (active),51.8
CN(C)N1C(N)=C(C#N)C(c2cccs2)C2=C1CC(C)(C)CC2=O (centres undefined),-0.7% (inactive),–
Cc1cc(C)c(C)c(S(=O)(=O)N2CCNCC2)c1C,0.3% (inactive),–
COCCCn1c(=O)/c(=C\c2ccccc2OC(F)F)s/c1=C(/C#N)C(=O)NC(C)C,75.2% (inactive),5.3
COc1cccc(N=C2NC(=O)/C(=C/c3cc([N+](=O)[O-])ccc3O)S2)c1,64.2% (inactive),33
O=C(O)CN1C(=O)/C(=C\c2ccccc2OCc2ccc(F)cc2)SC1=S,60.3% (inactive),36.9
N#C/C(=C/c1ccc(N2CCCCC2)o1)C(=O)NCCc1c[nH]c2ccccc12,11.8% (inactive),–
Cc1ccc(Nc2c(-c3ccccn3)nc3cc(C)ccn23)cc1,0.3% (inactive),–
CCCCCCCCCC[n+]1cccc(C(=O)N(CC)CC)c1,3% (inactive),–
O=C(CS(=O)(=O)Cc1ccccc1)N1CCN(c2cccc(C(F)(F)F)c2)CC1,4.6% (inactive),–
CCSC1=N/C(=C\c2ccc3c(c2)OCO3)C(=O)S1,9.4% (inactive),–
O=C(NC(=S)Nc1ccc(CN2CCCCC2)cc1)c1ccco1,0.8% (inactive),–
CCn1c(C)c(C(C)=O)c(N2CCN(c3ccccn3)CC2)nc1=S,6.8% (inactive),–
CC(=O)Sc1nc(-c2ccccc2)[nH]c1S(=O)(=O)c1ccc(C)cc1,60.7% (active),–
O=C(Nc1ccc2nc(-c3ccco3)c(-c3ccco3)nc2c1)N1CCCCCC1,55.6% (inactive),19.7
CCCn1cc(CN2CCC(Cc3cccc(F)c3)(C(=O)OCC)CC2)c(C)n1,-3.2% (inactive),–
COc1ccc(Nc2nc3ccccc3nc2NS(=O)(=O)c2cccs2)cc1,45.5% (inactive),–
O=C(/C=C/c1ccco1)Nc1cccc(C(=O)Nc2ccccc2C(=O)O)c1,58.9% (inactive),49.8
O=S(=O)(c1ccccc1)N1CCC(Oc2ccc(-n3cnnn3)cc2)CC1,0.5% (inactive),–
Nc1ccc(Cc2ccc(N)c(C(=O)O)c2)cc1C(=O)O,5.8% (inactive),–
O=C(O)c1cccc(Cn2c(Cl)c(/C=N/NC(=O)c3ccccc3Cl)sc2=O)c1,6.2% (inactive),–
CCN1CC=C2C(C#N)=C(N)C(C#N)(C#N)C(CCc3ccccc3)C2C1 (centres undefined),-0.3% (inactive),–
CCCn1c(=O)c2ccccc2n2c(SCN3C(=O)c4ccccc4C3=O)nnc12,0.3% (inactive),–
CCOC(=O)/C(=C\C=C1/Sc2ccccc2N1CC)C(C)=O,150% (inactive),–

SMILES,inhibition (at 20 µM),inhibition [1] [%]
Cc1c(C(=O)N2CCCC2)sc(NC(=O)c2cccs2)c1C#N,3.6% (inactive),–
Cc1cc(C(F)F)n2ncc(C(=O)NC3CCCCCC3)c2n1,3.7% (inactive),–
CCS(=O)(=O)C1=NN2C(=N)/C(=C\c3ccc(OS(=O)(=O)c4ccccc4)cc3)C(=O)N=C2S1,39.1% (inactive),–
Oc1sc(C=Nc2ccc(F)cc2)c2ccccc12,55% (inactive),23
CC1CC(=O)c2c(cc3c(-c4c(O)cc(O)c5c(O)c6c(cc45)OC(C)CC6=O)c(O)cc(O)c3c2O)O1 (centres undefined),56.7% (active),–
Cc1oncc1C(=O)NC1CCCCC1,0.8% (inactive),–
COC(=O)c1cc(N2CCNCC2)nc2ccccc12,6.8% (inactive),–
CCCCCOc1ccc(/C=c2\sc3nc(=O)c(-c4ccccc4)nn3c2=O)cc1OC,51.8% (active),–
CN(CC(=O)NC1CCCCC1)S(=O)(=O)c1ccc2c(c1)c(=O)n(C)c(=O)n2C,-0.8% (inactive),–
CC(C(=O)N1CCN(C(=O)c2ccco2)CC1)n1sc2ccccc2c1=O (centres undefined),1.6% (inactive),–
CC(=O)N1CC=C2C(C#N)=C(N)C(C#N)(C#N)[C@H](c3ccoc3)[C@H]2C1,29% (inactive),–
O=C(O)c1c2c(nc3ccccc13)/C(=C/c1ccc(O)cc1)CCC2,6.1% (inactive),–
CN(c1ccccc1)c1ccc(/C=C(\CCC(=O)O)c2nc3ccccc3s2)cc1[N+](=O)[O-],65% (active),–
O=C1/C(=C\c2ccco2)SC(=S)N1Cc1ccccc1,66% (inactive),-1.7
Cc1ccc(N=Nc2c(O)[nH]c3ccc(F)cc23)cc1,111% (active),–
O=C1C=C(N2CCCCCC2)C(=O)N1c1ccc(Cl)cc1,-1.8% (inactive),–
CCc1nnc(NS(=O)(=O)c2ccc(NC(=S)NC(=O)/C=C/c3ccc([N+](=O)[O-])cc3)cc2)s1,25.6% (inactive),–
NC(=S)N/N=C/c1cccc(O)c1O,3.4% (inactive),–
COc1ccc(CNCCCC(=O)Nc2c(Cl)ccc(C)c2Cl)cc1OC,-0.3% (inactive),–
Cc1ccc(S(=O)(=O)Nc2nc3ccccc3nc2Nc2cccc(S(=O)(=O)N3CCCC3)c2)cc1,72.4% (active),–
CCN1C(=O)/C(=C\N2CCCc3ccccc32)SC1=S,3.7% (inactive),–
Fc1ccc(OCCCCCCN2CCCC2)cc1,0.7% (inactive),–
CC(=O)c1ccc(-n2nnnc2SCC(=O)Nc2sc(C)c(C)c2C#N)cc1,6.6% (inactive),–
COc1ccc2nc3cc(Cl)ccc3c(Nc3cc(C(C)C)c(O)cc3C)c2c1,-5.4% (inactive),–
Cn1c(=O)oc2cc(S(=O)(=O)NCc3ccc(F)cc3)ccc21,8.5% (inactive),–
Cc1c(C(=O)N2CCC(C)CC2)cccc1[N+](=O)[O-],-0.4% (inactive),–
Cc1ccc(N=C2NC(=O)/C(=C/c3cccn3C)S2)cc1C,2.1% (inactive),–
